The record followed here is PubChem BioAssay (NCATS).

Test [1] in a line: qHTS assay for measurement of the activity of small molecule inhibitors on Zika virus induced Caspase-3 activity in human iPSC derived neural progenitor cells (hNPCs) (AID 1224857). Also: nearly all actives have a fitted effect of over 65% in size. Put shortly: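 Pretreat hNPCs with compound 1 h; infect ZIKV 2 FFU/cell; 6 h 37 C, 5% CO2; Caspase-Glo 3/7, 30 min RT; luminescence; normalize to no-virus and virus-only wells.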
Background: Quantitative high-throughput screening tests each substance at several concentrations.

Test [2] is described as follows: qHTS assay for measurement of the activity of small molecule inhibitors on Zika virus induced Caspase-3 activity in human astrocytoma cells (AID 1224859). Put shortly:
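Human SNB-19 astrocytoma cells in RPMI 1640 with 10% FBS receive compound one hour ahead of Zika virus at 2 FFU/cell. After 6 h infection, caspase-3/7 activity is detected by Caspase-Glo luminescence.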

The nature of test [3]: qHTS assay to identify small molecule inhibitors of chordoma cells - UCH-1 (AID 1259355). Also: nearly all actives have a fitted effect of over 55% in size. Also: potency is read from the fitted curve at half-maximal effect; series mostly up to about 46 µM. Put shortly: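 Screening used approved and investigational drugs in 15-point titration against 800 seeded cells per well. A fixed combination of auranofin with camptothecin, doxorubicin, rubitecan and topotecan followed compound addition, and growth was scored by CellTiter-Glo after 48hr.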

The nature of test [4]: qHTS assay to identify small molecule inhibitors of chordoma cells - UCH-2 (AID 1259356). Also: potency is read from the fitted curve at half-maximal effect.
A short description of test [5]: P-glycoprotein substrates identified in KB-8-5-11 adenocarcinoma cell line, qHTS therapeutic library screen (AID 1346987). Also: nearly all actives have a fitted effect of over 65% in size. Also: potency is read from the fitted curve at half-maximal effect. Put shortly:
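Compounds are pinned in dose-response onto KB-8-5-11 cells (500 cells/well, colchicine-free medium) and left 72 h at 37 degree C. CellTiter-Glo luminescence then yields AC50 values.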

A short description of test [6]: Natriuretic polypeptide receptor (hNpr1) antagonism - Pilot counterscreen GloSensor control cell line (AID 1347045; calls by dose curve; also: potency is read from the fitted curve at half-maximal effect). Put shortly: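 Control counterscreen: luciferase cGMP-biosensor HEK293 cells (no Npr1) received compound for 30 min at room temperature after GloSensor substrate loading. Luminescence was measured before and 20 min after soluble guanylyl cyclase activation by 50 uM nitroprusside.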
On the technique in general: A counterscreen serves to expose hits that act by an unwanted route or on another target.

Test [7] addresses Atrial natriuretic peptide receptor 1 (Homo sapiens) (UniProt P16066). The test can be described thus: Natriuretic polypeptide receptor (hNpr1) antagonism - Pilot screen (AID 1347049; calls by dose curve;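 also: agonist-evoked cGMP luminescence read 20 min after hNppA addition; series mostly up to about 58 µM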). Put shortly: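 cGMP-sensor HEK293/hNpr1 cells, 1500/well, plated overnight at 37C. 2% GloSensor reagent, 2 h RT. Compound (23 nL pin transfer) 30 min RT, baseline luminescence pre-read. 0.1 nM hNppA, 20 min RT, post-read.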

Test [8] addresses Atrial natriuretic peptide receptor 2 (Homo sapiens) (UniProt P20594). Nature of the test: Natriuretic polypeptide receptor (hNpr2) antagonism - Pilot subtype selectivity assay (AID 1347050; calls by dose curve). Put shortly:
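Luminescence from a genetically encoded cGMP luciferase biosensor in hNpr2-expressing HEK293 cells is read before and 20 min after adding 1 nM hNppC. Test compounds, in interplate 1:5 titrations, are added 30-50 min ahead of the agonist.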

Test [9] in a line: NS1 protein of Zika virus - qHTS assay to identify small molecule inhibitors in human HEK 293 cells (AID 1347053). Also: series mostly up to about 46 µM; nearly all actives have a fitted effect of over 55% in size. Put shortly: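 In this cell-based screen, HEK 293 cultures received compound for one hour before Zika MR766 at MOI = 0.5. NS1 was quantified 24 hours later by TR-FRET, normalized to virus-free wells and infected wells.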
Test [10] deals with T1, Tyrosine-protein phosphatase non-receptor type substrate 1 (Homo sapiens) + Leukocyte surface antigen CD47 (Homo sapiens) (UniProt P78324+Q08722). The test can be described thus: CD47-SIRPalpha protein protein interaction - LANCE assay qHTS validation (AID 1347057; active = well fitted curve in the direction sought with a large enough effect in the signal ratio, with a control signal flat, not every such curve was filed as active; the % refers to the signal ratio; also: series mostly up to about 38 µM). Put shortly: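 Inhibition of soluble CD47/SIRPalpha ectodomain association by titrated compounds, measured as 665/615 nm time-resolved FRET ratio after sequential 30 min room-temperature incubations.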
Background: TR-FRET usually uses a lanthanide donor and a delayed reading to cut background.

Test [11] deals with T1, Tyrosine-protein phosphatase non-receptor type substrate 1 (Homo sapiens) + Leukocyte surface antigen CD47 (Homo sapiens). The test can be described thus: CD47-SIRPalpha protein protein interaction - HTRF assay qHTS validation (AID 1347058; active = well fitted curve in the direction sought with a large enough effect in the signal ratio, not every such curve was filed as active; the % refers to the signal ratio; also: series mostly up to about 38 µM). Put shortly: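 Soluble extracellular domains (6His-CD47, Avi-tag-biotinylated SIRPalpha) in PBS pH 7.4 with 0.05% IGEPAL CA-630. Compounds were preincubated 30 min at RT with CD47 and anti-His-Eu, then SIRPalpha and SAV-XL665 were added. TR-FRET 665/615 ratio.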

For test [12] the target is unchanged. Nature of the test: CD47-SIRPalpha protein protein interaction - Alpha assay qHTS validation (AID 1347059).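 Also: bead proximity luminescence from CD47 binding SIRPalpha after compound preincubation with SIRPalpha.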 Put shortly: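 SIRPalpha-biotin 25 nM + cpd, 30 min RT, dark; add CD47-His 12.5 nM, 30 min; add Ni-NTA/SAV beads 10 ug/mL, 30 min; AlphaScreen. Buffer PBS pH 7.4 + 0.05% IGEPAL CA-630. Non-biotinylated SIRPalpha as control inhibitor.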
The nature of test [13]: qHTS of pediatric cancer cell lines to identify multiple opportunities for drug repurposing: Primary screen for TC32 cells (AID 1347089). Also: nearly all actives have a fitted effect of over 60% in size. Put shortly: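 Luminescent CellTiter-Glo read-out of metabolically active TC32 cells after 48 h compound exposure. Primary: MIPE 11-point, 0.78 nM–46 µM; NPC 8-point, 0.59 nM–46 µM. Confirmatory: 11-point dilutions.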
Test [14] is described as follows: qHTS of pediatric cancer cell lines to identify multiple opportunities for drug repurposing: Primary screen for DAOY cells (AID 1347090). Also: series mostly up to about 46 µM; nearly all actives have a fitted effect of over 55% in size. Put shortly: (§1)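 Viability measured as metabolically active cells via CellTiter-Glo luminescence following 48 hours of compound exposure, 11-point dilutions in confirmatory testing. 500-1,000 cells/well plated 5 hours before dosing; controls were DMSO and 2.3 µM bortezomib.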

Test [15] in a line: qHTS of pediatric cancer cell lines to identify multiple opportunities for drug repurposing: Primary screen for SJ-GBM2 cells (AID 1347091). Put shortly: as §1
For test [16], the target named is Parathyroid hormone/parathyroid hormone-related peptide receptor (Homo sapiens) (UniProt Q03431). Nature of the test: qHTS for PTHR1 Agonists: Optimization Screen against the NCGC LOPAC library (AID 1347079).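 Also: GloSensor cAMP luminescence in HEK-293 GP2 cells expressing human PTHR1 with IBMX.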 Put shortly:
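HEK-293 GP2 cells, PTHR1 + GloSensor cAMP; 3000 cells/well, o/n. Luciferin + IBMX 0.5mM each (stock), 1 hr 37C. Cpd titration, 1 hr 37C. Lum after 15 min RT. Ctrl M-PTH(1-15) top 10uM.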

A number with no mark means an inactive call. Results filed as inconclusive are left out. Calls of active or inactive are those of the source. Unless noted, calls follow the shape of the dose curve; as a rule, active = well fitted curve in the direction sought with a large enough effect; inconclusive = small, poorly fitted or top-dose-only effect, or another doubt; inactive = no such curve, though single readings can be large; an effect the other way counts as inactive or inconclusive.

T1 sequence (P78324 whole entry, looked up, the tested form may be a part): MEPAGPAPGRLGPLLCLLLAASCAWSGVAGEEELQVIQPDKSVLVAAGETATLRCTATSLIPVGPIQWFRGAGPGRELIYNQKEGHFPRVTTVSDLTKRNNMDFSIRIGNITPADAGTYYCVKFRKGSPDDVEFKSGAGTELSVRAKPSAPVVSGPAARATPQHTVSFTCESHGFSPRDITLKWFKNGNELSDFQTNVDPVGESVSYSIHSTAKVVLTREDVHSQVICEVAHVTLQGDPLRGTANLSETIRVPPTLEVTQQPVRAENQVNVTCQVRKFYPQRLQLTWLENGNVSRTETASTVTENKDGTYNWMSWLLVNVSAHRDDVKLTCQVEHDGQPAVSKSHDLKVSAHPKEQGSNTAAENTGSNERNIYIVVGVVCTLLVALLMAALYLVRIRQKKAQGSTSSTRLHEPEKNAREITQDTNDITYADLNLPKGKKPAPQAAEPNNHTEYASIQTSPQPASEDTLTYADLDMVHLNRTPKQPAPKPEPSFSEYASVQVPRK
T1 sequence (Q08722 whole entry, looked up, the tested form may be a part): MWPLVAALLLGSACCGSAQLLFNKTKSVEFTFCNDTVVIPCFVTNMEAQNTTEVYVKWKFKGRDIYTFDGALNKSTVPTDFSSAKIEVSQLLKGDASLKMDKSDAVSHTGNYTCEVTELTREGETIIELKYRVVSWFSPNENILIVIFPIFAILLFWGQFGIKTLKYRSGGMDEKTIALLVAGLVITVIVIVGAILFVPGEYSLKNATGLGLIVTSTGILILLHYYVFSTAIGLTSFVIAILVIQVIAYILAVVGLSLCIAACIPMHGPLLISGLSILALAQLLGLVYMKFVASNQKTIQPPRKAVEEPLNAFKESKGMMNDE
Atrial natriuretic peptide receptor 1 (Homo sapiens), sequence (P16066 whole entry, looked up): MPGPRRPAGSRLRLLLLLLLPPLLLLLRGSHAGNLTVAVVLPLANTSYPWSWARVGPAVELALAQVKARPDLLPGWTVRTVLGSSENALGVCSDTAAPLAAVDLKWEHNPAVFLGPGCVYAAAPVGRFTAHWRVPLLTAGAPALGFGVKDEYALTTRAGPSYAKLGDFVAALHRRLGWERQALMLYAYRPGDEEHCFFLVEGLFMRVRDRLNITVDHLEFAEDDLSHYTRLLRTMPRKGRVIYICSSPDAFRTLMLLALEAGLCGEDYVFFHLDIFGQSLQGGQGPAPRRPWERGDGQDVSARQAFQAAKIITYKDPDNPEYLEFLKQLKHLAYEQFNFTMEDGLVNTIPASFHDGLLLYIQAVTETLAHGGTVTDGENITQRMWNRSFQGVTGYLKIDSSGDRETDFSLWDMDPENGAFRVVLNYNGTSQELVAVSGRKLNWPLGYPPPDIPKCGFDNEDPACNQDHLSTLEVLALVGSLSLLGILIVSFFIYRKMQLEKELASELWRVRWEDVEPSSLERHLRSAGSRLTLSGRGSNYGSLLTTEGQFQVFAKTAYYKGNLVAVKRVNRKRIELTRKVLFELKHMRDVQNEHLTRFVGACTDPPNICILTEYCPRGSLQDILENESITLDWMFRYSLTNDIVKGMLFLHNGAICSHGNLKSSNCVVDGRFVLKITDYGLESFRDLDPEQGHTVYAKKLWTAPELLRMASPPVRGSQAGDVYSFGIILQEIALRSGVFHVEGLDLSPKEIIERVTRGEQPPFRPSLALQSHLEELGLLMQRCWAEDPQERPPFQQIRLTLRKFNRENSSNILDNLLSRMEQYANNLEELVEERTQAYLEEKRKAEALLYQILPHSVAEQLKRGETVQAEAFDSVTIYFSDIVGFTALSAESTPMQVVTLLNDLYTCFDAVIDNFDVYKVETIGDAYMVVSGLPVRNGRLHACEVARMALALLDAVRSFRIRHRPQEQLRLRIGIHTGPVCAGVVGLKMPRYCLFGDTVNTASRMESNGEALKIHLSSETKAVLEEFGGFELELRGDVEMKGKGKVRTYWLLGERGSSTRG
Atrial natriuretic peptide receptor 2 (Homo sapiens), sequence (P20594 whole entry, looked up): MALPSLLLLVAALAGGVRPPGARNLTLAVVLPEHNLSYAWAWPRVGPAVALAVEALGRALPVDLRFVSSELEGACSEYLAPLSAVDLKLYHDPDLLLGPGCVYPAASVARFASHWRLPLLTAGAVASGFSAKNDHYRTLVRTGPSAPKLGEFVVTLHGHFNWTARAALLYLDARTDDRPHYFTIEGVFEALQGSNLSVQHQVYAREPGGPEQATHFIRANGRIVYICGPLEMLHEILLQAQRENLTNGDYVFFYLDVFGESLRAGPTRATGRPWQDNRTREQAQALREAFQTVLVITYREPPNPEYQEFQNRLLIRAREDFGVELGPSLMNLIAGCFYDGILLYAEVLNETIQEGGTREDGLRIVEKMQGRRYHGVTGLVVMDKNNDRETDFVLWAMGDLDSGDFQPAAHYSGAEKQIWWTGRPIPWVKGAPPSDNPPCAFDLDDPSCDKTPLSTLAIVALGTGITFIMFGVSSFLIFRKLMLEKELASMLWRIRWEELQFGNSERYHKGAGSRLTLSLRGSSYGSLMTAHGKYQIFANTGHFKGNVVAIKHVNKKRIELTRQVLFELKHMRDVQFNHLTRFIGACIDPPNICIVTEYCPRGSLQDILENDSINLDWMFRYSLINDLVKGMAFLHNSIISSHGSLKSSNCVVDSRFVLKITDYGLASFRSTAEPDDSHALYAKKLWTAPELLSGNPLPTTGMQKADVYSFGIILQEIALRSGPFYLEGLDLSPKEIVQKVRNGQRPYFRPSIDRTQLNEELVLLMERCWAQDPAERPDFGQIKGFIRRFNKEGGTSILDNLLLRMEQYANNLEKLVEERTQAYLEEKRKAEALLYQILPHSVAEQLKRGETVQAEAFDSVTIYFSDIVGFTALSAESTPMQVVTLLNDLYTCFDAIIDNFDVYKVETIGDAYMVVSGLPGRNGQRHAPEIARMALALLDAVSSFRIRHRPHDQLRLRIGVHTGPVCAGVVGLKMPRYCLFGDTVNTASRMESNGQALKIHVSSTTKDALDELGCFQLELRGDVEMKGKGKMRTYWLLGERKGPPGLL
Parathyroid hormone/parathyroid hormone-related peptide receptor (Homo sapiens), sequence (Q03431 whole entry, looked up): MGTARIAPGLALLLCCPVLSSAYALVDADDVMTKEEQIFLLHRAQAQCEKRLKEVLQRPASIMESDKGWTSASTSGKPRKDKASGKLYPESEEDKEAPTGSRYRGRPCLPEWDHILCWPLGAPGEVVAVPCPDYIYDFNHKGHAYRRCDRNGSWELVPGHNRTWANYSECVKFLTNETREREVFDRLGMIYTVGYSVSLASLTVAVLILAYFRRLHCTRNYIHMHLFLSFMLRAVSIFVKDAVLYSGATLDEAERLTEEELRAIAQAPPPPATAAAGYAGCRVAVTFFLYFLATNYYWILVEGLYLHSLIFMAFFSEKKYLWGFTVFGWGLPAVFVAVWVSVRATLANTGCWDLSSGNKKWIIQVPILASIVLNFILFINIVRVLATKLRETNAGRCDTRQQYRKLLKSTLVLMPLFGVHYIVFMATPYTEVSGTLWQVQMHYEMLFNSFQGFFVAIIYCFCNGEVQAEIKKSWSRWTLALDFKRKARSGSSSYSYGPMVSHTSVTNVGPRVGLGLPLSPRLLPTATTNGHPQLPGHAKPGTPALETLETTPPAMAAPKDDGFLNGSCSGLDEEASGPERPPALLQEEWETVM

As for `CO[C@@]1(NC(=O)CSCC#N)C(=O)N2C(C(=O)O)=C(CSc3nnnn3C)CS[C@@H]21`, the call in test [1], in test [2], in test [9], in test [10] and in [11] was inactive. Also, the Potency result in test [3], in test [4], in test [5], in test [6], in [7] and in test [8] was “inactive” each time. The Potency entry in test [12], in [13], in test [14] and in test [15] was “inactive” in each case.
Regarding `CCNC(=O)N1CCN(CCCC(c2ccc(F)cc2)c2ccc(F)cc2)CC1`, the call in test [1], in test [2], in test [9], in test [10] and in test [11] was inactive. The Potency entry in test [3], in test [4], in [12], in test [13] and in [15] was “inactive” each time. The Potency is 16.4 µM (active) in test [5] and 11.7 µM (active) in test [6].
As to `CN(C)C(=O)Oc1cccc([N+](C)(C)C)c1`, the molecule was classed as inactive in [1], in test [2], in test [9], in test [10], in [11] and in [16]. The Potency result in test [3], in test [4], in test [5], in test [7], in test [8] and in test [12] was “inactive” throughout. In addition, the Potency entry in test [14] and in test [15] was “inactive” throughout.
Turning to `CCOC(=O)c1cnc2c(cnn2CC)c1NN=C(C)C`, the call in test [1], in test [2], in test [9], in test [10], in [11] and in test [16] was inactive. For the same molecule, the Potency result in test [3], in test [4], in [6], in test [7], in test [8] and in [12] was “inactive” throughout. Besides, the Potency result in test [13], in test [14] and in test [15] was “inactive” each time.
Turning to `COCC(=O)O[C@]1(CCN(C)CCCc2nc3ccccc3[nH]2)CCc2cc(F)ccc2[C@@H]1C(C)C`, the molecule was classed as inactive in test [1], in [2], in test [9], in test [10], in [11] and in test [16]. Also, the Potency in [3] is 31.6 µM (active); in test [4], 14.6 µM (active); in [5], 2.31 µM (active); in test [6], 26.1 µM (active). The Potency result in test [7], in [12] and in test [14] was “inactive” throughout.
`C[C@]12CCC(=O)C=C1CC[C@@H]1[C@@H]2CC[C@@]2(C)[C@H]1CC[C@]2(O)C(=O)CO`: the result in test [1], in test [2], in test [9], in test [10] and in test [11] was inactive. Moreover, the Potency result in test [3], in test [4], in [6], in test [7], in [8] and in test [12] was “inactive” in each case. The Potency result in test [14] and in test [15] was “inactive” each time.
With `Cc1cccc(C)c1NC(=O)C(C)N` (centres undefined), the result in test [1], in [2], in test [9], in test [10] and in [11] was inactive. Moreover, the Potency result in [3], in test [4], in [6], in test [7], in [8] and in test [12] was “inactive” each time. Further, the Potency entry in test [13], in test [14] and in test [15] was “inactive” throughout.
Consider `CCN(CC)CCNC(=O)c1ccc(NC(C)=O)cc1`, for which the result in [1], in test [2], in [9], in [11] and in test [16] was inactive. Further, the Potency result in [3], in [4], in [5], in [6], in [7] and in test [8] was “inactive” throughout. In addition, the Potency result in [12], in [14] and in [15] was “inactive” in each case.
For `C[C@]12CCC(=O)C=C1CC[C@@H]1[C@@H]2C(=O)C[C@@]2(C)[C@H]1CC[C@]2(O)C(=O)CO`, the molecule was called inactive in test [1], in test [2], in [9], in [10], in [11] and in test [16]. The Potency result in test [3], in [4], in test [5], in test [8], in [12] and in [13] was “inactive” throughout. The Potency result in test [14] and in test [15] was “inactive” in each case.
